Screens as filed in PubChem.
ATXN2 expr inh – Primary qHTS for Inhibitors of ATXN expression. HEK-293 ATXN2-luciferase reporter, luminescence, 24 h. Potency, µM (series often up to 57 µM), inactives show at the top dose activity change, negative = inhibition, hits mostly inhibitors. 360,000 tested, 0.72% active. AID 1745845, 2022; further: on the % scale 0 is the no-effect control and ±100 the full control effect; nearly all actives have a fitted effect of over 55% in size
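qHTS (up to 57 uM final) was run with 24 h compound exposure of reporter cells at 37 °C. Each well was multiplexed: SteadyGlo luminescence measured ATXN2-luciferase expression after a fluorogenic Gly-Phe-AFC viability readout (25 uM final).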
ATXN viability – Viability Counterscreen for Primary qHTS for Inhibitors of ATXN expression; S2 cells (HEK-293 line with an ATXN2-luciferase reporter) viability, CellTiter-Fluor protease fluorescence, 24 h; Potency, µM (top dose mostly 56.7 µM), actives largely listed as cytotoxic; 400,000 tested, 0.49% active; AID 651635, 2014; further: nearly all actives have a fitted effect of over 40% in size
DT40 TDP1 CPT – qHTS for Inhibitors of human tyrosyl-DNA phosphodiesterase 1 (TDP1): qHTS in cells in presence of CPT | chicken DT40 Tdp1-/-;hTDP1 cells + 20 nM CPT, ATP luminescence, 48 h | Potency, µM (titrated, usually from 46.2 µM), for the others: top-dose activity change, negative = growth inhibition, hits mostly inhibitors | 420,000 tested, 12% active | AID 686979, 2013; further: on the % scale 0 is the no-effect control and ±100 the full control effect; nearly all actives have a fitted effect of over 55% in size
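Chicken DT40 Tdp1-/- cells complemented with human TDP1, 400 cells/well, exposed to compounds plus 20 nM camptothecin for at least 48 h at 37 C; viability read as ATP content by CellTiter-Glo luminescence.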
HepG2 tox – qHTS for Inhibitors of TGF-b: Cytotox Counterscreen | Potency, µM (highest dose often 46.1 µM), for the others: at the top dose activity change, negative = cytotoxicity, most hits filed as cytotoxic | 410,000 tested, 0.76% active | HepG2 CAGA-GFP viability, ATP luminescence, 18 h | AID 588856, 2011
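HepG2 CAGA-GFP cells (1000/well, DMEM with 1% FBS) received compound, then TGF-beta at 500 pg/mL final, and were incubated 18 hours at 37 degrees C. Viability was read by CellTiter-Glo luminescence. Media-only wells were set as complete cell-killing and DMSO as no toxicity.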
TGFb SMAD3 inh – qHTS for Inhibitors of TGF-b; Potency, µM (series often up to 46.1 µM), for inactives: top-dose activity, negative = inhibition, usual class: inhibitors; HepG2 CAGA-GFP TGF-b/SMAD3 reporter, GFP fluorescence, 18 h; TGF-beta stimulated, 500 pg/mL final; AID 588855, 2011; 410,000 tested, 1.2% active; further: on the % scale 0 is the no-effect control and ±100 the full control effect; nearly all actives have a fitted effect of over 65% in size
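HEPG2 CAGA-GFP reporter cells (1000/well, DMEM with 1% FBS) received compounds, then recombinant TGF-beta at 500 pg/mL final for 18 hours at 37 degrees C. Per-cell GFP summed per well was normalised to unstimulated and stimulated DMSO controls before curve fitting.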
DT40 TDP1 no CPT – qHTS for Inhibitors of human tyrosyl-DNA phosphodiesterase 1 (TDP1): qHTS in cells in absence of CPT. DT40 Tdp1-/- hTDP1 cells, no CPT, ATP luminescence, 48 h. Potency, µM (highest dose often 46.2 µM), for inactives: at the top dose activity change, negative = growth inhibition, hits mostly inhibitors. 420,000 tested, 15% active. AID 686978, 2013; further: on the % scale 0 is the no-effect control and ±100 the full control effect; nearly all actives have a fitted effect of over 55% in size
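DT40 Tdp1-/-;hTDP1 cells, no CPT (DMSO vehicle only), 400 cells/well; compounds pin-transferred; ≥48 hr, 37 °C; CellTiter-Glo 30 min RT dark, luminescence read.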
* marks the source's active call; other numbers are inactive results; i = inactive; ? = inconclusive; nt = not tested or not shown; [ ] = another dose, or the depositor's remark. This is a sample that favours compounds with a hit; in the whole collection about 17% have one here. The call rests on the fitted dose curve; in most records, active means well fitted curve in the direction sought with a large enough effect; inconclusive means small, poorly fitted or top-dose-only effect, or another doubt; inactive means no such curve, though single readings can be large; an effect the other way counts as inactive or inconclusive. Potency means the concentration at half of the fitted maximal effect.

SMILES	ATXN2 expr inh	ATXN viability	DT40 TDP1 CPT	HepG2 tox	TGFb SMAD3 inh	DT40 TDP1 no CPT
Cc1nn2c(C(F)(F)F)cc(-c3ccc(OC(C)C)cc3)nc2c1C#N	10.8%	i	-15.4%	-16.9%	-20.9%	-25.8%
CCCCn1[nH]c(-c2ccccc2)cc1=O	-8.6%	i	?	-3.4%	-19.8%	18.4µM*
Cc1cc(C)n(-c2nc3c(c(=O)[nH]c(=O)n3C)n2CC(O)COc2ccc(Cl)cc2Cl)n1 (configuration not stated)	-25.0%	i	6.51µM*	-11.3%	-18.0%	5.8µM*
Cc1oc2ncn(CC(C)C)c(=O)c2c1C(=O)Nc1cccc(C(F)(F)F)c1	12.6%	i	-10.3%	-0.8%	4.5%	-1.0%
c1ccc2oc(-c3[nH]ncc3CN(Cc3ccncc3)CC3CCCO3)cc2c1 (configuration not stated)	nt	i	?	-59.9%	0.1%	25.9µM*
COc1ccc(-n2c(CNC(=O)c3ccccc3C(F)(F)F)nnc2SC)cc1	nt	i	6.4%[9.04 µM]	nt	nt	-8.6%
O=C1NC[C@@H](Cc2ccc(O)cc2)N(CC2CCCCC2)C1=O	0.3%	i	5.1%	-2.9%	-0.3%	1.1%
Cc1cccc(OCC(=O)Nc2ccccc2N2CCCC2)c1C	-0.9%	i	?	-17.9%	-5.5%	?
O=C(N1CCCCC1)N1CCN(C(c2ccccc2)c2ccccc2)CC1	16.3%	i	?	-9.9%	1.1%	?
CC1(C(=O)NS(=O)(=O)Cc2ccccc2)CCN1C(=O)Cc1ccc(-c2ccccc2)cc1 (configuration not stated)	-3.4%	i	16.8%	12.9%	28.1%	-10.4%
Cn1c(=O)c2c(nc(NCc3ccccc3)n2Cc2ccccc2)n(C)c1=O	?	?	8.2µM*	-19.0%	-55.5%	4.11µM*
COc1ccc(CNC(=O)CCc2nnc3n(CC(C)C)c(=O)c4ccccc4n23)cc1	nt	nt	0.3%	8.7%	-12.0%	-3.8%
Cc1nn(-c2ccccn2)c2c1C(=O)CC(C)(C)C2Br (configuration not stated)	3.1%	i	16.4µM*	-0.9%	-11.5%	?
O=C(Oc1ccccc1C(=O)Nc1ccccc1)c1ccccc1Br	86.3%	i	18.4µM*	-23.5%	0.0%	20.6µM*
Cc1ccccc1NC(=O)c1sc2nc[nH]c(=O)c2c1C	-4.0%	i	?	11.1%	-26.2%	-19.2%
COc1ccccc1/C=C(\C#N)C(=O)c1cccn1C	nt	i	-3.1%	-39.9%	-11.6%	-11.7%
CN(Cc1ccccc1)C(=O)[C@@H]1CCCN1C(=O)[C@@H]1CCCN1C(=O)OC(C)(C)C	7.7%	i	-21.8%	nt	nt	-27.8%
Clc1ccc(-n2cc(-c3ccc(Br)cc3)[n+]3c2CCCCC3)cc1	nt	i	5.8µM*	-7.8%	10.0%	6.51µM*
CCOc1ccc(CCNC(=O)c2cc(Nc3ccc(C)cc3C)nc3ccccc23)cc1OCC	6.9%	i	8.2µM*	-0.2%	-0.3%	8.2µM*
CC(C)(C)c1cc(C(=O)N/N=C/c2ccc(O)cc2)n(-c2ccccc2)n1	-1.9%	i	?	-24.1%	1.6%	?
CCOC(=O)CNc1nc(Cl)nc(Nc2ccc(C)cc2)n1	-23.4%	?	1.5%	-3.9%	-0.7%	?
COc1ccc(Br)cc1S(=O)(=O)Nc1ccc(Cl)cn1	-0.3%	i	31.9%	-4.8%	1.4%	-6.0%
CCCCn1c(SCC(=O)Nc2cc(NC(=O)c3ccco3)ccc2C)nc2ccccc2c1=O	?	?	?	-10.7%	-3.3%	23.1µM*
